# Reference: PubChem BioAssay AID602393 (Broad Institute, 2012)
# About 7,000 (2%) of roughly 350,000 compounds were called active. Cut-off read from the data, not from the text of the source: active = activation above about 40%; inconclusive = no clear call, values can overlap the other calls; inactive = below that. The entries come from a sample that favours actives as a whole.
# Experiment: Bmi1 luciferase reporter increase in mESCs, primary screen, esBAF inhibitor project, mouse ES cells, Bmi1 luciferase knock-in, single point (AID 602393);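 note: 0% = median of the plate's neutral control wells and 100% = double that signal; a rise in the Bmi1 reporter signal indicates esBAF inhibition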
# Details: 24 h, at 12.5 µM, active compounds read high, 100% = twice the neutral-well signal
row,Compound,reporter increase
1,O=C(/C=C/c1ccco1)Nc1ccc(Oc2ccccc2)cc1,78% (active)
2,O=C(NCCCN1CCOCC1)c1cc(-c2ccccc2F)no1,19.6% (inactive)
3,COc1ccc(C(=O)Nc2cc(C)c(NC(=O)c3ccccc3OC)cn2)cc1,34.2% (inactive)
4,O=C(C[C@@H]1CC[C@H]2[C@@H](COC[C@@H](O)CN2CC2CC2)O1)NCc1ccc(Cl)cc1,-7.82% (inactive)
5,O=C(Cc1ccccn1)N1[C@@H]2CNc3ccccc3[C@@H]2[C@@H]1CO,-1.83% (inactive)
6,COCCNC(=O)C[C@H]1CC[C@H]2[C@H](COc3ccc(NC(=O)C4CCOCC4)cc3C(=O)N2C)O1,2.05% (inactive)
7,O=C(CN1CCOCC1)NCC[C@@H]1CC[C@@H](NC(=O)Nc2ccccc2)[C@H](CO)O1,-0.967% (inactive)
8,Cc1cc(NC(=O)c2cc3ccccc3o2)no1,20.5% (inactive)
9,CS(=O)(=O)N1C[C@@H](O)COC[C@@H]2O[C@H](CC(=O)NC3Cc4ccccc4C3)CC[C@H]21,-3.82% (inactive)
10,COc1ccc([C@H]2CC(=O)C=C(c3ccc(C)cc3)C2)cc1,8.3% (inactive)
11,CC(=O)N1[C@@H](CO)[C@@H]2c3ccccc3N(S(=O)(=O)c3ccccc3)C[C@@H]21,0.543% (inactive)
12,Cc1cccc(C)c1NC(=O)COC(=O)c1ccccc1O,0.59% (inactive)
13,Cc1ccccc1S(=O)(=O)NCC[C@@H]1CC[C@H](NC(=O)C2CCCCC2)[C@@H](CO)O1,4.09% (inactive)
14,O=C(CNC(=O)c1ccco1)NNC(=O)c1ccc(Br)cc1,-0.872% (inactive)
15,O=C(C[C@@H]1CC[C@@H]2[C@H](COC[C@H](O)CN2Cc2cccc(C(F)(F)F)c2)O1)NCc1ccc(F)cc1,-1.09% (inactive)
16,O=C(Nc1ncccc1O)c1ccc(C(=O)c2ccccc2)cc1,21.1% (inactive)
17,COc1cccc(CNC(=O)[C@@H]2[C@@H](CO)[C@@H]3Cn4c(ccc(-c5cccnc5)c4=O)[C@@H]3N2C)c1,0.488% (inactive)
18,O=C(Nc1ccc(Cl)cc1)N1C[C@@H]2[C@H](c3ccccc31)[C@@H](CO)N2C(=O)c1cccnc1,13.8% (inactive)
19,CC(C)(C)OC(=O)N1CCC(C(=O)Nc2cccc(C(=O)NCCc3ccccc3)c2)CC1,24.1% (inactive)
20,CCOC(=O)C1(Cc2ccccc2C)CCCN(C(=O)c2ccc(COC)o2)C1 (configuration not stated),52.7% (active)
21,C[C@@H]1CN([C@H](C)CO)C(=O)c2cc(-c3ccccc3F)cnc2O[C@H]1CN(C)C(=O)NC1CCCCC1,-2.88% (inactive)

row,Compound,reporter increase
1,O=C(COc1ccccc1Cl)N1CCCCCCC1,5.02% (inactive)
2,CCOC(=O)c1ccc(NC(=O)Cc2cccs2)cc1,49.7% (active)
3,O=C(C1CCCC1)N1[C@H](CO)[C@H]2c3ccccc3N(S(=O)(=O)c3ccccc3)C[C@H]21,-4.06% (inactive)
4,O=C(O)C1CCN(C(=O)OCc2ccccc2)CC1,59.3% (active)
5,COc1cccc(NC(=O)Nc2ccc3c(c2)C(=O)N(C)[C@@H]2CC[C@@H](CC(=O)NCCc4ccccc4)O[C@H]2CO3)c1,4.83% (inactive)
6,C[C@@H]1CN([C@@H](C)CO)C(=O)Cc2cc(NC(=O)Nc3cccc4ccccc34)ccc2O[C@@H]1CN(C)CC1CCCCC1,-7.15% (inactive)
7,CC(C)NC(=O)N(C)C[C@H]1OCCCC[C@@H](C)Oc2ccc(NS(C)(=O)=O)cc2C(=O)N([C@H](C)CO)C[C@H]1C,-1.04% (inactive)
8,Cc1cc(C(=O)Nc2cccc3c2O[C@@H](CN(C)S(=O)(=O)c2ccc(F)cc2)[C@@H](C)CN([C@H](C)CO)C3=O)n(C)n1,5.98% (inactive)
9,CN(Cc1nc2ccccc2s1)C(=O)c1ccc(F)cc1,8.62% (inactive)
10,COc1ccc(C(C)(O)c2nc(-c3ccc(C)c(C)c3)cs2)cc1 (configuration not stated),-1.35% (inactive)
11,Cc1ccc(S(=O)(=O)N2CCN(C(=O)COC(=O)c3c(C)noc3C)CC2)c(C)c1,0.794% (inactive)
12,CCOC(=O)c1[nH]c2ccc(C)cc2c1N=C(C)N(C)C,1.77% (inactive)
13,CCC(=O)N1[C@@H]2CN(C(=O)Nc3ccc(Cl)cc3)c3ccccc3[C@@H]2[C@@H]1CO,7.74% (inactive)
14,CN(C)C(=O)c1cccc(-c2ccc3c(c2)[C@H]2[C@H](CCN2C(=O)c2cccnc2)[C@H](CO)N3)c1,-0.408% (inactive)
15,COc1cccc(NC(=O)C[C@@H]2CC[C@@H]3[C@H](COc4ccc(NC(=O)C5CCOCC5)cc4C(=O)N3C)O2)c1,1.18% (inactive)
16,COc1cccc(C(=O)NNC(=O)c2cccc(F)c2)c1,46.1% (active)
17,O=C(CCN1CCCCC1)N[C@@H]1C=C[C@@H](CC(=O)N2CCC(Cc3ccccc3)CC2)O[C@H]1CO,9.59% (inactive)
18,O=C(C[C@H]1CC[C@H](NC(=O)c2ccncc2)[C@H](CO)O1)Nc1ccccc1,6.5% (inactive)
19,CC(=O)c1cccc(NC(=O)Nc2ccc(C)cc2)c1,42.2% (active)
20,Nc1nc(COC(=O)CCC(=O)c2ccc(Cl)cc2)nc(Nc2ccccc2)n1,-2.01% (inactive)
21,COc1ccccc1S(=O)(=O)N[C@@H]1CC[C@@H](CCn2cc(C3CCCCC3)nn2)O[C@H]1CO,4.02% (inactive)

row,Compound,reporter increase
1,COc1ccc(S(=O)(=O)N(C)C[C@H]2Oc3c(NS(=O)(=O)c4ccc(F)cc4)cccc3C(=O)N([C@H](C)CO)C[C@H]2C)cc1,0.834% (inactive)
2,O=C(/C=C/c1ccc(Cl)cc1Cl)NCc1ccco1,44.2% (active)
3,Cn1cccc1C(=O)N1CCc2ccccc2C1,28.8% (inactive)
4,CC(C)n1c(COc2ccccc2)nc2ccccc21,-1.17% (inactive)
5,C[C@@H]1CN([C@@H](C)CO)C(=O)Cc2cc(NS(=O)(=O)c3cccs3)ccc2O[C@H]1CN(C)S(=O)(=O)c1ccc(F)cc1,-3.47% (inactive)
6,COc1ccc(Cc2nnc(NC(=O)c3ccc(OC)cc3OC)s2)cc1,60.8% (active)
7,Cc1ccc(S(=O)(=O)Oc2ccc(/C=N/NC(=O)c3ccncc3)cc2)cc1,4.2% (inactive)
8,Cc1ccc(NC(=O)C(=O)NCc2ccco2)c(C)c1,47.2% (active)
9,CCc1ccc(/C=C2\SC(N3CCOCC3)=NC2=O)cc1,6.21% (inactive)
10,C[C@@H]1CCCCO[C@H](CN(C)C(=O)Cc2ccccc2)[C@@H](C)CN([C@@H](C)CO)C(=O)c2cc(NC(=O)c3ccccc3)ccc2O1,-0.116% (inactive)
11,O=C(Nc1ccc(C(=O)NCc2ccccc2Cl)cc1)C1=CSCCO1,44% (active)
12,O=C(NC[C@@H]1N[C@@H](CO)[C@H]1c1ccc(-c2cccnc2)cc1)c1cccc(F)c1,5.54% (inactive)
13,CCOc1cccc(C(=O)Nc2nnc(-c3cccs3)s2)c1,50% (active)
14,O=C(C[C@@H]1CC[C@@H]2[C@H](COC[C@@H](O)CN2Cc2cc(F)cc(F)c2)O1)NCc1cccc(F)c1,4.76% (inactive)
15,CC1(C)CC(CC(=O)O)C(=O)O1 (configuration not stated),3.84% (inactive)
16,CO[C@H]1CN(C)C(=O)c2cc(NC(=O)c3cc(C)on3)ccc2OC[C@H](C)N(C(C)=O)C[C@H]1C,0.72% (inactive)
17,O=c1oc(-c2ccco2)nc2sc3c(c12)CCCCC3,57.3% (active)
18,O=C(c1cccnc1)N1C[C@@H]2[C@H](c3ccccc31)[C@@H](CO)N2C(=O)Nc1ccc(F)cc1,1.17% (inactive)
19,COc1cccc(OCc2cc(C(=O)N3CCN(C(=O)c4ccco4)CC3)no2)c1,70.2% (active)
20,COc1cccc(C(=O)Nc2cc3c(cc2Br)OCCCO3)c1,82% (active)
21,C[C@H]1CCCCO[C@H](CN(C)C(=O)Nc2ccccc2)[C@@H](C)CN([C@@H](C)CO)C(=O)c2cc(NC(=O)Nc3ccc4c(c3)OCO4)ccc2O1,27% (inactive)

row,Compound,reporter increase
1,O=C(c1cc(COc2ccc(F)c(F)c2)on1)N1CCOCC1,37.7% (inactive)
2,CCCn1nnc(NC(=O)COc2ccc(CC)cc2)n1,-6.66% (inactive)
3,C[C@H](O)C#Cc1ccc2c(c1)O[C@H](CN(C)C)[C@@H](C)CN([C@H](C)CO)S2(=O)=O,-3.76% (inactive)
4,Cc1ccc2[nH]c(=O)c(COC(=O)c3ccccn3)cc2c1,-2.11% (inactive)
5,COCC(=O)Nc1ccc2c(c1)OC[C@H](C)N(C(=O)c1ccccn1)C[C@@H](C)[C@H](OC)CN(C)C2=O,-4.41% (inactive)
6,COc1ccc(CN2C[C@@H](C)[C@H](OC)CN(C)C(=O)c3cc(NC(C)=O)ccc3OC[C@@H]2C)cc1,1.02% (inactive)
7,O=S(=O)(N[C@H]1CC[C@@H](CCNS(=O)(=O)c2ccccc2Cl)O[C@@H]1CO)c1ccccc1,2.98% (inactive)
8,COc1cccc(N(CC(=O)Nc2cccc(F)c2)S(C)(=O)=O)c1,-2.9% (inactive)
9,Cn1c(SCC(=O)c2ccc(F)cc2)nnc1-c1ccccn1,39.1% (inactive)
10,C[C@H]1CCCCO[C@@H](CN(C)Cc2ccncc2)[C@@H](C)CN([C@@H](C)CO)C(=O)c2cc(NC(=O)Nc3ccc(F)cc3)ccc2O1,-1.97% (inactive)
11,C[C@H](NC(=O)C[C@@H]1C=C[C@H](NC(=O)CN2CCOCC2)[C@H](CO)O1)c1ccccc1,-6.32% (inactive)
12,COc1ccccc1Cc1nc(-c2ccc(C)cc2)no1,46.3% (active)
13,O=C(Nc1ccncc1)c1cc2ccccc2o1,75.6% (active)
14,Cc1csc(NC(=O)C2=COCCO2)n1,39.3% (inactive)
15,COCC(=O)N(C)C[C@H]1Oc2ncc(-c3cccc(OC)c3)cc2C(=O)N([C@H](C)CO)C[C@H]1C,-0.645% (inactive)
16,C[C@H](CO)N1C[C@H](C)[C@H](CN(C)CC2CC2)OCCCC[C@H](C)Oc2ccc(NC(=O)c3ccncc3)cc2C1=O,-1.67% (inactive)
17,C[C@@H]1CN([C@H](C)CO)C(=O)Cc2cc(NC(=O)CCCN(C)C)ccc2O[C@H]1CN(C)CC1CCCCC1,-2.32% (inactive)
18,C[C@H](CO)N1C[C@H](C)[C@@H](CN(C)Cc2ccc(C(=O)O)cc2)Oc2ccc(NS(=O)(=O)c3cn(C)cn3)cc2CC1=O,-1.15% (inactive)
19,COc1ccc(Cl)cc1NC(=O)CN(C)CC(=O)Nc1ccc2c(c1)OCO2,0.413% (inactive)
